# Source: PubChem BioAssay AID493229 (Broad Institute, 2011)
# Results with a measured potency or affinity are listed apart. Results filed as inconclusive are left out. The source made the active and inactive calls. The rule behind the calls is not given here.
# Target: Protein RecA (Mycobacterium tuberculosis (strain ATCC 25618 / H37Rv)) (UniProt P9WHJ3)
# Assay: Mycobacterium tuberculosis RecA intein splicing inhibitors, confirmatory dry powder dose response (AID 493229)
# Sequence of Protein RecA (Mycobacterium tuberculosis (strain ATCC 25618 / H37Rv)) (P9WHJ3 whole entry, looked up): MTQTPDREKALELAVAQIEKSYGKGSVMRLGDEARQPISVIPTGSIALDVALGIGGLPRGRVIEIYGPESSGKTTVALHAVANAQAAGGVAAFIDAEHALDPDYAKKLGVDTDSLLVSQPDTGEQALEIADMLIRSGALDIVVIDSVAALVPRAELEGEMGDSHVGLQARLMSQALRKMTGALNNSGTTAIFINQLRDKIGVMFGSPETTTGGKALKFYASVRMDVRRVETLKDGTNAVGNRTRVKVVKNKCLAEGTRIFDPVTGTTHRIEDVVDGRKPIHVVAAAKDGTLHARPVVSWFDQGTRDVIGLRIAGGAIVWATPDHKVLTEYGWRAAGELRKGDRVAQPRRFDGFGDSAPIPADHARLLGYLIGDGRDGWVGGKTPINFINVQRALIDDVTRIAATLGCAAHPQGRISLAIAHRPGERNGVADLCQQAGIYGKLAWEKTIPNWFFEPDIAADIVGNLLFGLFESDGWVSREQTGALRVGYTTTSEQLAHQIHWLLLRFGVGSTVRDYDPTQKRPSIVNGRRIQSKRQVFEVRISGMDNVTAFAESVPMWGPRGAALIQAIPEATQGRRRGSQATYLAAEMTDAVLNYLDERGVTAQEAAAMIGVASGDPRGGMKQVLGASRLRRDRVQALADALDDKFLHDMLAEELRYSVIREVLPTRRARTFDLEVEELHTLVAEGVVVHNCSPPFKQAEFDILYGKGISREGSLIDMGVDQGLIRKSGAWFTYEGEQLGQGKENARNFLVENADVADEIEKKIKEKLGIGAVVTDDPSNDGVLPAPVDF
smiles,measurement,value
Nc1cn(-c2ccccc2)nc1-c1ccc(F)cc1,outcome,inactive
